# Data taken from ChEMBL document CHEMBL1201862, “PubChem BioAssay data set” (2004).
# Hit rate of the full screen: of about 400,000 compounds, about 2,100 (0.53%) were called active. Roughly 14% stayed inconclusive and do not appear here. How the calls were made is not given here. The list comes from a sample in which actives are over-represented; it also holds similar structures and randomly drawn compounds.
# Biological target: Ataxin-2 (Homo sapiens) (UniProt Q99700)
# Assay: qHTS for Inhibitors of ATXN expression.
# Type: functional
# Sequence of Ataxin-2 (Homo sapiens) (Q99700 whole entry): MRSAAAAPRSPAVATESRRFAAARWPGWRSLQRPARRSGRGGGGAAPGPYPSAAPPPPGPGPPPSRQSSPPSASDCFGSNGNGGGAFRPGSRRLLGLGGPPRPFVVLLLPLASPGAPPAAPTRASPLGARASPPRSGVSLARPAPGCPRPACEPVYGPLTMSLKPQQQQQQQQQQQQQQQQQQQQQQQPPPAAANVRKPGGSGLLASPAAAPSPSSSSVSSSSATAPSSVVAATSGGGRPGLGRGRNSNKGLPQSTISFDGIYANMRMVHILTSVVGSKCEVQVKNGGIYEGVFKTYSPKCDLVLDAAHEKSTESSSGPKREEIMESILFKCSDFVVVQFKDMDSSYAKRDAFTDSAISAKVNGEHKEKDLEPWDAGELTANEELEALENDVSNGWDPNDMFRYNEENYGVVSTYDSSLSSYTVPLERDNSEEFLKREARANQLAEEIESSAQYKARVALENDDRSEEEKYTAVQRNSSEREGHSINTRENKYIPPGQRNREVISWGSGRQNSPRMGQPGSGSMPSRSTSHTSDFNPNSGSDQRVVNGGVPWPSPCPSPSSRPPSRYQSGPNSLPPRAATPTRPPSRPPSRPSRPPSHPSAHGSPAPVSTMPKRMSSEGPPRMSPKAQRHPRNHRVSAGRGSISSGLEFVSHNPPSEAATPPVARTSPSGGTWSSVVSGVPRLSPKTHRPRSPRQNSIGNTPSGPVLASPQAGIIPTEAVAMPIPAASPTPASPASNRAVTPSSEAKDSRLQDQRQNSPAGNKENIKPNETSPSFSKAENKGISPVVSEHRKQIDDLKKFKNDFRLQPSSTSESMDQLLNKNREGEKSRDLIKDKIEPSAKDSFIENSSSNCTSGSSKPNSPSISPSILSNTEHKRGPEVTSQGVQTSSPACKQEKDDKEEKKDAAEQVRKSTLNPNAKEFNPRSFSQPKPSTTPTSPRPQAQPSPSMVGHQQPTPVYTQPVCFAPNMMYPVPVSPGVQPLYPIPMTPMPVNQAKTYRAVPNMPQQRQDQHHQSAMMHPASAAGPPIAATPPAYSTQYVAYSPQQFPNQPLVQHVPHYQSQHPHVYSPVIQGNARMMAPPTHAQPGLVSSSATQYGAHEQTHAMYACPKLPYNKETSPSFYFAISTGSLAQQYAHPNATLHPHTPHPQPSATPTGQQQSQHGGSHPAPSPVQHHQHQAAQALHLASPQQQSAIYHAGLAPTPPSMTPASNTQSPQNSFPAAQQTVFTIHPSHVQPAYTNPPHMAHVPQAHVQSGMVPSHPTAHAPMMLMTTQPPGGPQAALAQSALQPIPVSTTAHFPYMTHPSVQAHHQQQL
row,SMILES,Potency
1,CC(OC(=O)C1COc2ccccc2O1)C(=O)c1ccccc1 (configuration not stated),inactive
2,COc1ccc(C2=CC(c3ccco3)n3ncnc3N2)cc1 (configuration not stated),inactive
3,Cc1c(CN2CCC(CO)(Cc3cccc(C(F)(F)F)c3)CC2)c2ccccc2n1C,39.8 µM (active)
4,NC(Cc1ccc([N+](=O)[O-])cc1)=NOC(=O)c1cccc(Br)c1,inactive
5,CCn1c(/C=C/c2ccc(O)cc2)nc2ccccc2c1=O,inactive
6,C=C(C)CSc1cc(C)c(C#N)c2nc3ccccc3n12,inactive
7,CC(=O)Oc1cc2oc(=O)cc(C)c2cc1OC(C)=O,inactive
8,OC(C#CCN1CCCC1)(c1ccccc1)c1cccnc1 (configuration not stated),inactive
9,O=C(NNC(=O)c1cc(-c2cccnc2)nc2ccccc12)Nc1ccc(Cl)cc1,inactive
10,COc1ccc2cc3cc(C(=O)Nc4ccc5c(c4)OCCO5)oc3nc2c1,28.2 µM (active)
11,O=C1N/C(=C/c2cccn2-c2ccc(F)cc2)C(=O)N1Cc1ccccc1F,inactive
12,O=C(COC(=O)CCS(=O)(=O)c1ccccc1)Nc1ccccc1,inactive
13,Cc1cccc(OCc2n(C)c3ccccc3[n+]2CC(=O)OC2CC(C)CCC2C(C)C)c1 (configuration not stated),35.5 µM (active)
14,Cc1cccc(-c2ccc3[nH]c4c(c3c2)CCN2C[C@@H]([C@H](C)O)[C@@H](N(C)C(=O)Nc3ccc(F)cc3)C[C@@H]42)c1,25.1 µM (active)
15,CCOC(=O)CS(=O)(=O)c1nc(-c2ccc(F)cc2)cc(C(F)(F)F)n1,31.6 µM (active)
16,c1csc(CNc2nc(Oc3ccncc3)c3sccc3n2)c1,inactive
17,COc1cc(C(=O)Nc2ccn(C)n2)ccc1OC(F)F,inactive
18,COc1ccc2nc(N3CCCCC3)c(C#N)cc2c1,inactive
19,CCCNC(=O)c1ccc2c(O)c(O)c(-c3ccc(C)cc3)nc2c1,inactive
20,O=C(Nc1nnc(-c2cccs2)o1)c1cccc(Oc2ccccc2)c1,28.2 µM (active)
21,COc1cccc(NC(=O)N2CCCC2C(=O)Nc2cc(C)ccc2OC)c1 (configuration not stated),inactive
22,Cc1ccc(N2C(=O)/C(=C/NC3CCS(=O)(=O)C3)c3ccccc3C2=O)c(C)c1 (configuration not stated),inactive
23,COc1ccc(S(=O)(=O)N(C)C)cc1NC(=O)CCNC(=O)c1ccco1,inactive
24,Cc1cccn2c(=O)c3cc(C(=O)NC4CCCC4)c(=N)n(Cc4ccc(F)cc4)c3nc12,inactive
25,CCN1C(c2ccccc2)=C(c2ccccc2)S/C1=C\C=C1/SC(=S)N(C)C1=O,22.4 µM (active)
26,C=CCc1c(O)c(CC)cc2c(C)cc(=O)oc12,inactive

row,SMILES,Potency
1,Oc1nc(C(Cl)Cl)nc2sc3c(c12)CCN(Cc1ccccc1)C3,inactive
2,CCc1ccc(-c2cc(C(F)(F)F)n3nc(C(=O)Nc4cnn(Cc5ccccc5C)c4)cc3n2)s1,inactive
3,CC1CCN(c2ccc3c(c2)S(=O)(=O)c2cccc(C(=O)NCc4cccc(F)c4)c2C3=O)CC1,inactive
4,O=C(CCC1CCCC1)NNC(=O)c1ccc(F)cc1,inactive
5,COc1cccc(/C=N/NC(=O)c2cnn(-c3ccccc3)c2N)c1,inactive
6,O=C(Cn1c(=O)oc2ccc(Cl)cc21)NC1CCCCC1,inactive
7,O=C(Nc1ccc(S(=O)(=O)Nc2nccs2)cc1)c1nn(-c2ccccc2)ccc1=O,inactive
8,Cc1oc2ccc(O)c(CN3CCCC3)c2c1C(=O)Nc1ccc(C(C)C)cc1,15.8 µM (active)
9,O=C(OCC(=O)N1CCC(Cc2ccccc2)CC1)c1ccccc1F,inactive
10,CCOC(=O)c1cc2c(=O)n3ccccc3nc2n(C(C)C)/c1=N/C(=O)c1c(-c2ccccc2Cl)noc1C,inactive
11,O=C(CN1C(=O)c2ccccc2C1=O)NCc1ccc(N2CCOCC2)cc1,inactive
12,O=C(NC1=NCCS1)c1cc(-c2ccc(-c3ccccc3)cc2)nc2ccccc12,inactive
13,O=C(CSc1nccc(-c2cccs2)n1)Nc1cccc(Cl)c1Cl,inactive
14,CN(C)c1nc(-c2ccccc2)c2cc(Cl)ccc2n1,inactive
15,COc1ccc2sc(-c3ccccc3OC)c(-c3ccc(OCCN(C)C)cc3)c2c1,39.8 µM (active)
16,CCOc1ccc(CNC(=O)C2CCCN(c3nnc(C)c4c(C)n(-c5ccccc5)nc34)C2)cc1 (configuration not stated),15.8 µM (active)
17,COCCN(CC(=O)NC1CCCCC1)C(=O)/C=C/C(=O)c1ccc(OC)cc1O,23.8 µM (active)
18,CCS(=O)(=O)c1ccc(N=Nc2ccc(O)c3ncccc23)c(OC)c1,25.1 µM (active)
19,COc1ccc(-n2nc(C#N)c(Cl)cc2=O)cc1,39.8 µM (active)
20,O=C(c1cccs1)N1CCC(c2nc(O)c3nnn(Cc4c(Cl)cccc4Cl)c3n2)CC1,inactive
21,COCOCCn1cc(CN2CCS(=O)(=O)N(Cc3ccc(-c4ccc(Cl)c(Cl)c4)cc3)C(C(C)C)C2=O)nn1 (configuration not stated),28.2 µM (active)
22,CC(C)c1ccc(S(=O)(=O)N2CCN(C(=O)C3CCCC3)CC2)cc1,inactive
23,COc1ccc(-c2nc(CSCC(=O)N3CCN(c4cccc(C)c4)C(C)C3)c(C)o2)cc1OC (configuration not stated),18.9 µM (active)
24,COc1cccc(N2C(=O)C3CCCN3C2=S)c1 (configuration not stated),inactive
25,CC1(C)CC(=O)c2sc(NC(=O)CCS(=O)(=O)c3ccccc3)nc2C1,37.7 µM (active)
26,CC(Nc1nc(-c2ccc(F)cc2)cs1)c1nc2cc(Cl)c(Cl)cc2n1CCCO (configuration not stated),39.8 µM (active)
